# In PubChem BioAssay (NCATS):
# Where “and” joins values, the source holds several entries; their conditions need not be identical. Equal values may be shown once. Inconclusive results are not listed. Where a call stands in place of a potency, no number is given. The source holds several records for some structures; these can differ, active in one and inactive in another. Calls of active or inactive are those of the source. Unless noted, the call rests on the fitted dose curve; in most records, active means well fitted curve in the direction sought with a large enough effect; inconclusive means small, poorly fitted or top-dose-only effect, or another doubt; inactive means no such curve, though single readings can be large; an effect the other way counts as inactive or inconclusive.
# Tests used:
# [1] = Cellular Toxicity (caspase-3) N2a (AID 665);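 further: compound exposure lasted 16 h at 37 °C before readout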
# Outline: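 Luminescent Caspase-Glo 3/7 readout in N2a mouse neuroblastoma cells after 16 h compound exposure at 37 °C. Signal scaled to DMSO (basal) and 10 uM staurosporine (100%). Concentration-response fitted with Hill equation for AC50.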
# [2] = Cellular Toxicity (caspase-3) NIH 3T3 (AID 666)
# Outline: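 NIH 3T3, 1000 cells/well, 5 hr settle then 16 hr compound at 37°C; Caspase-Glo 3/7, 20 min RT, luminescence. DMSO = basal, 100 uM tamoxifen = 100%. Hill-equation AC50, qHTS.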
# [3] = Cellular Toxicity (caspase-3) Renal Proximal Tubule (AID 667);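 further: cells exposed to compound for 16 hours at 37 °C before detection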
# Outline: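 Freshly isolated primary rat kidney proximal tubule cells, 1000/well, treated 16 hr at 37 °C, then Caspase-Glo 3/7 luminescence after 1 hr. Normalized to DMSO and 10 uM staurosporine; AC50 from Hill fit.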
# [4] = target: Guanine nucleotide-binding protein G(i) subunit alpha-1 (Homo sapiens) (UniProt P63096); test: qHTS Assay for Inhibitors of RGS12 GoLoco Motif Activity (Green Fluorophore) (AID 879);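 further: negative values mean loss of peptide binding seen as reduced polarization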
# Outline: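 A drop in FITC polarization marked displacement of the FITC-tagged RGS12 GoLoco peptide (10 nM) from Gαi1 (50 nM). Compounds were incubated 10 min at room temperature in Tris pH 7.5 buffer containing 150 mM NaCl, 0.1 mM GDP and 0.05% NP40; unlabeled peptide titration served as control.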
# [5] = target: Cytochrome P450 3A4 (Homo sapiens) (UniProt P08684); test: qHTS Assay for Inhibitors and Substrates of Cytochrome P450 3A4 (AID 884); further: nearly all actives have a fitted effect of over 50% in size; further: potency means the concentration at half of the fitted maximal effect
# Outline: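 Luminescent readout of luciferin produced by CYP3A4 (20 nM) dealkylation of Luciferin-PPXE, 25 uM (its KM). NADPH-driven reaction ran 60 min at RT after 10 min compound preincubation; data scaled to 57 uM ketoconazole as 100% inhibition.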
# [6] = qHTS Assay for Identification of Small Molecule Antagonists for NFkB Signaling Pathway (AID 895; active means well fitted inhibition curve with a large enough effect in the signal ratio, with a control signal flat, not every such curve was filed as active; the % refers to the signal ratio; further: potency means the concentration at half of the fitted maximal effect)
# Outline: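 ME-180 NFkB-bla cells (beta-lactamase under NFkB response element), plated overnight, treated with compound then 10 pM TNF alpha (about EC50) for 5 hrs at 37 C. LiveBLAzer FRET read at 460/530 nm emission, 405 nm excitation.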
# [7] = Confirmation and Secondary Assay for Modulators of Hemoglobin Beta Chain Splicing at IVS2 654 locus (AID 910);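 further: HeLa cells stably carrying EGFP split by mutant beta-globin IVS2-654 intron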;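 further: potency means the concentration at half of the fitted maximal effect; potency of activators that raise GFP signal by restoring correct splicing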
# Outline: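 HeLa cells stably expressing EGFP interrupted by β-globin IVS2-654 intron, seeded overnight in Opti-MEM/2% FCS, then treated 2 days at 37 °C. Restored splicing read as total peak GFP intensity per well by laser scanning cytometry (488 nm excitation, 500–520 nm emission); 500 nM antisense PNA as control.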
# [8] = qHTS Assay for Identification of Small Molecule Agonists for Thrombopoietin (TPO) Signaling Pathway (AID 917)
# Outline: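 Stimulation at the TPO EC50 (26 pM final) was used to detect activators. Ba/F3 mouse cells bearing human TPO receptor and a luciferase reporter under the Glycoprotein IIb promoter were exposed to compounds for 24 hrs at 37 C.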
# [9] = Confirmation and Secondary Assay for Modulators of Hemoglobin Beta Chain Splicing at IVS2 705 locus (AID 930);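 further: GFP fluorescence per well restored by corrected splicing of the IVS2-705 intron in EGFP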; further: potency means the concentration at half of the fitted maximal effect;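 on activation: HeLa cells stably expressing the EGFP-705 splicing reporter; series mostly up to about 46 µM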
# Outline: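 Assay measures total GFP intensity per well in HeLa EGFP-705 cells after 2 days with compound; mis-splicing normally truncates EGFP, so fluorescence indicates corrected splicing.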
# [10] = target: Pyruvate kinase (Leishmania mexicana) (UniProt Q27686); test: qHTS Validation Assay for Inhibitors of Leishmania Mexicana Pyruvate Kinase (AID 945)
# Outline: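 Pyruvate kinase activity of E451W LmPYK (0.2 nM) was followed as ATP output after 1 h at room temperature with 0.5 mM PEP and 0.1 mM ADP, detected by PKLight luminescence.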
# [11] = MultiTox-Fluor Cytotoxicity Assay - LYMP1-001 - Dead Cells (AID 946)
# Outline: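 In this qHTS, 15 uM tetraoctylammonium bromide defined 100% and DMSO defined basal activity. Lymphoblastoid cells (LYMP1-001, 2500 per well) received compound for 16 hr at 37 C before a fluorogenic dead-cell substrate readout at 485/520 nm.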
# [12] = MultiTox-Fluor Cytotoxicity Assay - LYMP1-001 - Live Cells (AID 947)
# [13] = target: Cytochrome P450 3A4 (Homo sapiens) (UniProt P08684); test: qHTS Assay for Activators of Cytochrome P450 3A4 (AID 885); further: nearly all actives have a fitted effect of over 65% in size
# Outline: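 Using 20nM recombinant human CYP3A4 in potassium phosphate (200mM), substrate Luciferin-PPXE at 25uM, luminescent luciferin detection followed a 60-min RT NADPH reaction; data scaled to 57 uM ketoconazole.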
# [14] = target: Cytochrome P450 2D6 (Homo sapiens) (UniProt P10635); test: qHTS Assay for Inhibitors and Substrates of Cytochrome P450 2D6 (AID 891); further: nearly all actives have a fitted effect of over 60% in size; further: potency means the concentration at half of the fitted maximal effect
# Outline: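 Luminescent read-out of luciferin formed by 5 nM human CYP2D6 demethylating 30 uM Luciferin-ME EGE (Km level) over 60 min at room temperature after NADPH regeneration addition. Data normalized to full inhibition by 1.43 uM quinidine.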
# [15] = target: Cytochrome P450 2C19 (Homo sapiens) (UniProt P33261); test: qHTS Assay for Inhibitors and Substrates of Cytochrome P450 2C19 (AID 899); further: nearly all actives have a fitted effect of over 60% in size
# Outline: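 Signal comes from luciferase acting on luciferin released by CYP2C19-mediated hydroxylation of Luciferin-H EGE, 10uM (KM). Assay mix: 5nM enzyme, 50mM KPO4; 60 min at 37C with NADPH regeneration. Data normalized against 57uM ketoconazole.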
# [16] = target: Muscarinic acetylcholine receptor M1 (Rattus norvegicus) (UniProt P08482); test: qHTS Assay for Antagonists of Acetylcholine Muscarinic M1 Receptor: Kinetic Measurement of Intracellular Calcium Response (AID 943); further: nearly all actives have a fitted effect of over 75% in size; further: potency means the concentration at half of the fitted maximal effect
# Outline: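 Read-out: peak over basal Fluo-4 fluorescence, kinetic at 1 Hz for 4 min after EC80 carbachol (100 nM final). Rat M1-CHO cells, dye loaded 1 h at 37C, compound added 10 min before agonist.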
# [17] = target: Muscarinic acetylcholine receptor M1 (Rattus norvegicus) (UniProt P08482); test: qHTS Assay for Antagonists of Acetylcholine Muscarinic M1 Receptor: Measurement of IP-One Response (AID 944); further: nearly all actives have a fitted effect of over 75% in size; further: potency means the concentration at half of the fitted maximal effect
# Outline: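 Read-out: HTRF competition between d2-IP1 and Eu-cryptate anti-IP1 antibody, emission 620 and 665 nm. Stimulus was carbachol, EC80 (200 nM), for 30 min in M1-CHO cells (rat receptor), after 10 min compound pre-treatment.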
# [18] = Cell Viability - LYMP2-001 (AID 921); further: nearly all actives have a fitted effect of over 70% in size; further: potency means the concentration at half of the fitted maximal effect
# Outline: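 Human lymphoblastoid LYMP2-001 cells, 2500 per well, in complete medium, treated 24 h at 37 C. Viability from cellular ATP by CellTiter-Glo luminescence; AC50 from Hill-equation fits of qHTS concentration-response.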
# [19] = qHTS Assay for Identification of Small Molecule Agonists for Hypoxia Response Element Signaling Pathway (AID 914; active means well fitted activation curve with a large enough effect in the signal ratio, with a control signal flat, not every such curve was filed as active; the % refers to the signal ratio); conditions: ME-180 (cervical carcinoma) HRE-bla reporter, beta-lactamase ratio, CoCl2, 17 h; activation: stronger effect = higher value
# Outline: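 Compounds in a titration series were added to ME-180 reporter cells alongside an EC50 level of CoCl2. After 17 hours, beta-lactamase activity was read as the 460nm/530nm emission ratio of CCF4, giving AC50 values.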
# Sequence of Guanine nucleotide-binding protein G(i) subunit alpha-1 (Homo sapiens) (P63096 whole entry, looked up): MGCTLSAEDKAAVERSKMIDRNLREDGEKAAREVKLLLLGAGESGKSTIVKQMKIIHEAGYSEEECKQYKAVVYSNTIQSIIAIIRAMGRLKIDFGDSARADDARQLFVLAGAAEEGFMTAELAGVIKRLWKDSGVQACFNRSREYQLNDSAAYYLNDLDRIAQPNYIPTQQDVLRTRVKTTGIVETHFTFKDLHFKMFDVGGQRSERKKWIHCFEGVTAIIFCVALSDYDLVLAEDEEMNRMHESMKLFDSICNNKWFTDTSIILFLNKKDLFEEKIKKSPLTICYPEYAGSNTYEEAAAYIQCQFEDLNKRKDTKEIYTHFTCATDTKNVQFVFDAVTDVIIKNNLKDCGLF
# Sequence of Muscarinic acetylcholine receptor M1 (Rattus norvegicus) (P08482 whole entry, looked up): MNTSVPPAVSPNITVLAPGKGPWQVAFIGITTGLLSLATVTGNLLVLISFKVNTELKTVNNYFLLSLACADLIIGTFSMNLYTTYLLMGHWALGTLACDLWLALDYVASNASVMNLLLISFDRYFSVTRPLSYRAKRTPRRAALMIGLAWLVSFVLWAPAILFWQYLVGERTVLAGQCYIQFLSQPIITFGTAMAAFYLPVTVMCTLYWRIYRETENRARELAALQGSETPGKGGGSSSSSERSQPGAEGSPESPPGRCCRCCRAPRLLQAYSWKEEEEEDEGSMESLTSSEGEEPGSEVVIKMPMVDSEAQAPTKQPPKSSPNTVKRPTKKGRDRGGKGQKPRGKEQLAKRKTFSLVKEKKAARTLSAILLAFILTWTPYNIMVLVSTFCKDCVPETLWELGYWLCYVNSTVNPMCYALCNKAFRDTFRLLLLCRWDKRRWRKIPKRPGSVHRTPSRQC
# Sequence of Cytochrome P450 3A4 (Homo sapiens) (P08684 whole entry, looked up): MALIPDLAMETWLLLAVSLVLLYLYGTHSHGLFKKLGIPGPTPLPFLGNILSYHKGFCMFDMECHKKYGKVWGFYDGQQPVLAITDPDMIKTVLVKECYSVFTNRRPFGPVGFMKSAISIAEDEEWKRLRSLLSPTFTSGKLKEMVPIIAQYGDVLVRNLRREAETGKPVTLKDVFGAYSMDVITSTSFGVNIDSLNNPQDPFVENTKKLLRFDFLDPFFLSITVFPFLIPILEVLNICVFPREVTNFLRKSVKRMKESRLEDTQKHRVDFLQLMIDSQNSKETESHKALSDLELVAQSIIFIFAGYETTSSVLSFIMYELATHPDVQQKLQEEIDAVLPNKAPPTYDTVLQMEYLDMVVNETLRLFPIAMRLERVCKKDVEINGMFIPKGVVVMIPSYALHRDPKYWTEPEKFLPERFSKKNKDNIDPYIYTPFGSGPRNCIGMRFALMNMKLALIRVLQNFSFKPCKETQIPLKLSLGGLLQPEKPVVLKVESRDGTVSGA
# Sequence of Pyruvate kinase (Leishmania mexicana) (Q27686 2-499 E452W): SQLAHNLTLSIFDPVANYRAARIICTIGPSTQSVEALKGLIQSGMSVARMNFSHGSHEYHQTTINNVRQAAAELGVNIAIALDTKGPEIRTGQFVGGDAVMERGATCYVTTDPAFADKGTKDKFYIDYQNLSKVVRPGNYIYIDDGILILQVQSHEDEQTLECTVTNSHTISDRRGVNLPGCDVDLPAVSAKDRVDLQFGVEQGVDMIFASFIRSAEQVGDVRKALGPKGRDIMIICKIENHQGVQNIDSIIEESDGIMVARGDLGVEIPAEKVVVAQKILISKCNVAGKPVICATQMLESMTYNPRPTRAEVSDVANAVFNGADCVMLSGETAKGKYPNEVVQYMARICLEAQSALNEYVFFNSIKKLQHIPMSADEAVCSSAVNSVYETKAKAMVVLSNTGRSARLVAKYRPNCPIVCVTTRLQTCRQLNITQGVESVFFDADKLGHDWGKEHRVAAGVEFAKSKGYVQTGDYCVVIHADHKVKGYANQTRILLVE
# Sequence of Cytochrome P450 2D6 (Homo sapiens) (P10635 whole entry, looked up): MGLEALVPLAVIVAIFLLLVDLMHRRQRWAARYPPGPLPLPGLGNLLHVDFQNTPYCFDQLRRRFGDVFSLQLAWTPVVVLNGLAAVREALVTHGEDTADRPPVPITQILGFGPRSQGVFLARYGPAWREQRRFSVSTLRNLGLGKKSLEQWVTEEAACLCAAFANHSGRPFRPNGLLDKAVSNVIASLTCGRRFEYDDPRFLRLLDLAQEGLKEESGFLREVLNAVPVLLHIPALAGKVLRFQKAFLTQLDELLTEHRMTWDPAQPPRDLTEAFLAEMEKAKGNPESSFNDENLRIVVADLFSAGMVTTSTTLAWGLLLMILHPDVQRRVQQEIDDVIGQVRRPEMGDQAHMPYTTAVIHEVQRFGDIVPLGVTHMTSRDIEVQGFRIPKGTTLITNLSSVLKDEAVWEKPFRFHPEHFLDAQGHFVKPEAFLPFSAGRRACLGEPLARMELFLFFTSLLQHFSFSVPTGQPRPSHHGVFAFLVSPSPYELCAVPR
# Sequence of Cytochrome P450 2C19 (Homo sapiens) (P33261 whole entry, looked up): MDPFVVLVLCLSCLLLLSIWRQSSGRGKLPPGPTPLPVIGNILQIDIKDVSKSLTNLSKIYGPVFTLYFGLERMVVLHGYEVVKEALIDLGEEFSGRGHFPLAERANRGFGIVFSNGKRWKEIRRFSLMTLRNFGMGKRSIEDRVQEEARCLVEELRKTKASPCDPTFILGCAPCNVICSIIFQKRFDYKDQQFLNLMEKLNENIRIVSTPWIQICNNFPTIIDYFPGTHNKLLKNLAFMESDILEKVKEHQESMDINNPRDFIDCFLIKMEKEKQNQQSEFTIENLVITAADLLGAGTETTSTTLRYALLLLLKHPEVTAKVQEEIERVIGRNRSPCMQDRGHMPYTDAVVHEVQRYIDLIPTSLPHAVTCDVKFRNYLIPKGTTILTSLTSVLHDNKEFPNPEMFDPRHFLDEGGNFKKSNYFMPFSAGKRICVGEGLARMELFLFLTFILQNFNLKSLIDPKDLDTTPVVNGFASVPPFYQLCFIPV
smiles,measurement,setting,value
NC(N)=NC(=O)c1nc(Cl)c(N)nc1N,outcome,[1],inactive
same,outcome,[2],inactive
same,outcome,[3],inactive
same,outcome,[4],inactive
same,Potency,[5],inactive
same,Potency,[6],inactive
same,Potency,[7],inactive
same,outcome,[8],inactive
same,Potency,[9],inactive
same,outcome,[10],inactive
same,outcome,[11],inactive
same,outcome,[12],inactive
C1COC(NC(C2CC2)C2CC2)=N1,outcome,[4],inactive
same,outcome,[13],inactive
same,Potency,[14],398 nM (active)
same,Potency,[15],inactive
same,outcome,[8],inactive
same,Potency,[16],inactive
same,Potency,[17],inactive
same,outcome,[10],inactive
NC(=O)c1cnccn1,outcome,[1],inactive
same,outcome,[2],inactive
same,outcome,[3],inactive
same,outcome,[4],inactive
same,Potency,[5],inactive
same,Potency,[14],inactive
same,Potency,[15],inactive
same,Potency,[7],inactive
same,outcome,[8],inactive
same,Potency,[18],inactive
same,Potency,[9],inactive
same,outcome,[10],inactive
same,outcome,[11],inactive
same,outcome,[12],inactive
Cc1cnc(NC(=O)C2=C(O)c3ccccc3S(=O)(=O)N2C)s1,outcome,[4],inactive
same,Potency,[6],inactive
same,Potency,[7],inactive
same,Potency,[9],inactive
same,outcome,[10],inactive
CC(C)(Sc1ccc(CCN(CCCCC2CCCCC2)C(=O)NC2CCCCC2)cc1)C(=O)O,outcome,[4],inactive
same,Potency,[5],3.98 µM (active)
same,outcome,[13],inactive
same,Potency,[14],inactive
same,Potency,[6],14.1 µM (active)
same,Potency,[15],inactive
same,outcome,[8],inactive
same,Potency,[16],inactive
same,Potency,[17],inactive
same,outcome,[10],inactive
Nc1ccc(S(=O)(=O)Nc2ccnn2-c2ccccc2)cc1,outcome,[4],inactive
same,outcome,[13],inactive
same,Potency,[6],7.08 µM (active)
same,Potency,[15],inactive
same,Potency,[7],inactive
same,Potency,[9],inactive
same,Potency,[17],inactive
same,outcome,[10],inactive
Cn1cnc([N+](=O)[O-])c1Sc1ncnc2nc[nH]c12,outcome,[1],inactive
same,outcome,[2],inactive
same,outcome,[3],inactive
same,outcome,[4],inactive
same,Potency,[6],inactive
same,Potency,[7],1.58 µM (active)
same,outcome,[8],inactive
same,Potency,[18],39.8 µM (active)
same,Potency,[9],inactive and 2.51 µM (active)
same,outcome,[10],inactive
same,outcome,[11],inactive
same,outcome,[12],inactive
Cc1ccc(N(CC2=NCCN2)c2cccc(O)c2)cc1,outcome,[4],inactive
same,Potency,[14],3.16 µM (active) and 794 nM (active)
same,Potency,[7],inactive
same,outcome,[8],inactive
same,Potency,[9],inactive
same,Potency,[17],inactive
same,outcome,[10],inactive
C[C@]12CCC(=O)C=C1CC[C@@H]1[C@@H]2[C@@H](O)C[C@@]2(C)[C@H]1CC[C@]2(O)C(=O)CO,outcome,[4],inactive
same,outcome,[13],inactive
same,Potency,[6],0.0141 µM (active)
same,outcome,[8],inactive
same,Potency,[17],inactive
same,outcome,[10],inactive
CC(=O)Oc1ccccc1C(=O)O,outcome,[1],inactive
same,outcome,[2],inactive
same,outcome,[3],inactive
same,outcome,[4],inactive
same,Potency,[5],inactive
same,Potency,[14],inactive
same,Potency,[15],inactive
same,Potency,[7],inactive
same,outcome,[8],inactive
same,Potency,[18],inactive
same,Potency,[9],inactive
same,outcome,[10],inactive
same,outcome,[11],inactive
same,outcome,[12],inactive
OC(CN1CCC(Cc2ccc(F)cc2)CC1)c1ccc(Cl)cc1 (configuration not stated),outcome,[4],inactive
same,Potency,[5],inactive
same,Potency,[16],0.398 µM (active)
same,Potency,[17],7.94 µM (active)
same,outcome,[10],inactive
CC(C)NCC(O)COc1ccc(COCCOC(C)C)cc1 (configuration not stated),outcome,[4],inactive
same,Potency,[5],inactive
same,outcome,[8],inactive
same,Potency,[17],inactive
same,outcome,[10],inactive
CCCCNc1cc(C(=O)O)cc(S(N)(=O)=O)c1Oc1ccccc1,outcome,[4],inactive
same,Potency,[6],inactive
same,Potency,[7],inactive
same,outcome,[8],inactive
same,Potency,[9],inactive
same,Potency,[16],inactive
same,Potency,[17],inactive
same,outcome,[10],inactive
N[C@@H]1CONC1=O,outcome,[4],inactive
same,outcome,[13],inactive
same,outcome,[8],inactive
same,outcome,[10],inactive
NS(=O)(=O)c1cc2c(cc1Cl)NC=NS2(=O)=O,outcome,[1],inactive
same,outcome,[2],inactive
same,outcome,[3],inactive
same,outcome,[4],inactive
same,Potency,[7],inactive
same,activation,[19],13.9% (inactive) and 2.11% (inactive) and -1.51% (inactive)
same,outcome,[8],inactive
same,Potency,[18],inactive
same,Potency,[9],inactive
same,outcome,[10],inactive
same,outcome,[11],inactive
same,outcome,[12],inactive
O=C1CCc2cc(OCCCCc3nnnn3C3CCCCC3)ccc2N1,outcome,[4],inactive
same,outcome,[13],inactive
same,Potency,[14],inactive
same,Potency,[15],inactive
same,Potency,[7],inactive
same,Potency,[9],inactive
same,outcome,[10],inactive
